Data taken from PubChem BioAssay (NCI).
Compounds without any hit were thinned out: in the full panel of roughly 79,000, 15% have a hit. A number with no mark means an inactive call. Calls of active or inactive are those of the source. No stated cut-off is given here; in the data, active means growth inhibition above about 70%; inactive means the rest.

What was measured:
[1] = NCI Yeast Anticancer Drug Screen. Data for the rad50 strain (AID 155);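 further: 0% = growth of vehicle-only cultures of the same strain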; details: S. cerevisiae rad50 strain growth inhibition, hits give high values
Method in brief: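 DNA repair mutant yeast, compound exposure, growth read-out; inhibition is taken relative to vehicle.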

[2] = NCI Yeast Anticancer Drug Screen. Data for the mec2-1 strain (AID 157); details: S. cerevisiae mec2-1 strain, hits give high values
Method in brief: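 Using mec2-1 yeast: add compound, measure growth, express inhibition versus vehicle-treated cultures.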

[3] = NCI Yeast Anticancer Drug Screen. Data for the sgs1 mgt1 strain (AID 161);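 further: 0% = growth of cultures given vehicle only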; details: S. cerevisiae sgs1 mgt1 strain, hits give high values
Method in brief: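 Percent growth inhibition was derived by comparing compound-exposed mutant yeast with vehicle-exposed cultures. The strain carries alterations in DNA damage repair.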

[4] = NCI Yeast Anticancer Drug Screen. Data for the cln2 rad14 strain (AID 165);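 further: 0% = growth equal to vehicle treated cultures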; details: S. cerevisiae cln2 rad14 strain, hits give high values
Method in brief: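 Yeast strain cln2 rad14, bearing defects in cell cycle control and DNA repair, serves as the test system; values reflect growth inhibition compared with vehicle.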

[5] = NCI Yeast Anticancer Drug Screen. Data for the bub3 strain (AID 167); details: S. cerevisiae bub3 mutant strain, hits give high values
Method in brief: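 In this screen, a yeast mutant lacking normal mitotic checkpoint function is challenged with compound. Relative growth versus vehicle gives the inhibition value.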

[6] = NCI Yeast Anticancer Drug Screen. Data for the mlh1 rad18 strain (AID 175); details: S. cerevisiae mlh1 rad18 strain growth inhibition, hits give high values
Method in brief: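 Steps: expose repair-defective yeast to compound; measure growth; express inhibition against vehicle-treated controls.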

[7] = at 5.0 µM (retest, dose inferred, filed as 0.5)
[8] = at 50.0 µM (retest, dose inferred, filed as 5.0)

SMILES | growth inhibition [1, 7] | growth inhibition [1, 8] | growth inhibition ([1]; at 50.0 µM) | growth inhibition [2, 7] | growth inhibition [2, 8] | growth inhibition ([2]; at 50.0 µM) | growth inhibition [3, 7] | growth inhibition [3, 8] | growth inhibition ([3]; at 50.0 µM) | growth inhibition [4, 7] | growth inhibition [4, 8] | growth inhibition ([4]; at 50.0 µM) | growth inhibition [5, 7] | growth inhibition [5, 8] | growth inhibition ([5]; at 50.0 µM) | growth inhibition [6, 7] | growth inhibition [6, 8] | growth inhibition ([6]; at 50.0 µM)
COc1c2c(cc3c1c(=O)c1ccccc1n3C)OCO2 | -12% | 26% | 61.5% | -4% | 1% | 33.9% | -5% | 14% | 40.5% | 18% | 5% | -45.8% | 2% | 0% | 25.4% | -29% | 22% | 62.8%
O=C(Nc1ccc(C2=NCCN2)cc1)c1cc(C(=O)Nc2ccc(C3=NCCN3)cc2)cc(C(=O)Nc2ccc(C3=NCCN3)cc2)c1 | 37% | 96% (active) | 99% (active) | 5% | 94% (active) | 99% (active) | 16% | 95% (active) | 98.8% (active) | 13% | 62% | 90.1% (active) | 23% | 99% (active) | 98.8% (active) | 25% | 98% (active) | 99% (active)
CCN(CC)CCCC(C)Nc1cc(C)nc2c1ccc1c2ccc2c(NC(C)CCCN(CC)CC)cc(C)nc21 (stereo unspecified) | -2% | 61% | 58.1% | -39% | 91% (active) | 53.7% | -1% | 59% | 49.5% | 7% | 20% | 71.4% (active) | -2% | 96% (active) | 96.3% (active) |  |  | 
Cc1cc(O)c(C)c(C)c1N=Nc1ccccc1 | -157% | -58% | 56.4% | -52% | -51% | 6.3% | -68% | -38% | 58.5% | -63% | -81% | 16.8% | -70% | -47% | 63.8% | -124% | -119% | 87.5% (active)
Cc1c(Cl)c(S(N)(=O)=O)cc2c1NC=NS2(=O)=O | 10% | -10% | 7.45% | -1% | 2% | -22.8% | -2% | -14% | -26.1% | 7% | 9% | 22.4% | -13% | -3% | -20.4% |  |  | 
O=C1CN(c2cccc(Cl)c2)C(=O)CN1/N=C/c1ccc[nH]1 | 4% | -3% | 98.4% (active) | 7% | 0% | 99.2% (active) | 10% | 0% | 98.7% (active) | 2% | -3% | 97.9% (active) | 1% | -3% | 98.3% (active) | -3% | -5% | 99% (active)
CCN(CCCOc1ccccc1)CCN(CC)CCCOc1ccccc1 | 1% | 13% | 34.5% | 19% | 38% | 33.2% | 1% | 59% | 60.9% | 0% | 11% | 73.2% (active) | 2% | 14% | 42% | 15% | 44% | 35.6%
Cc1cccc(Cl)c1NC(=O)/C=C/c1ccccc1 | 41% | 44% | -22.1% | 44% | 44% | -6.05% | -1% | 23% | 1.1% | 29% | 6% | -1.6% | 27% | 39% | 8.6% |  |  | 
COc1ccc(C2c3cc4c(cc3OC(NCCO)C2C)OCO4)cc1 (stereo unspecified) | -3% | 88% (active) | 89% (active) | -43% | 86% (active) | 92.5% (active) | -50% | 82% (active) | 90.3% (active) | 5% | 78% (active) | 92% (active) | -24% | 95% (active) | 91.2% (active) | -18% | 91% (active) | 88.2% (active)
O=c1oc2ccccc2c(O)c1/C=N/C(=S)NCc1ccccc1 | -28% | -15% | 83.8% (active) | -11% | -18% | 85.8% (active) | -19% | -19% | 87.3% (active) | -19% | 10% | 76.2% (active) | -19% | 2% | 78.3% (active) |  |  | 
COc1cc2c(c(-c3cn(C)c4ccccc34)c1OC)OCO2 | 4% | 24% | 36.2% | 0% | 54% | 15.3% | 4% | 59% | 86% (active) | -1% | 1% | -30.6% | 2% | 78% (active) | 84.5% (active) | 0% | 35% | 41.9%
CCCCCC(Oc1ccc(Cl)cc1)C(=O)O (stereo unspecified) | 2% | 84% (active) | 81.7% (active) | 2% | 83% (active) | 58.5% | 3% | 85% (active) | 80.2% (active) | -1% | 87% (active) | 75.5% (active) | 7% | 87% (active) | 71.5% (active) |  |  | 
c1ccc([P+](c2ccccc2)(c2ccccc2)C2CCCC2)cc1 | -18% | 7% | 96.8% (active) | -13% | 15% | 97.5% (active) | -13% | 40% | 97.6% (active) | -3% | -1% | 98.3% (active) | 0% | -1% | 95.5% (active) |  |  | 
CCOc1ccccc1NC1=C(Cl)C(=O)c2ccccc2C1=O | 99% (active) | 97% (active) | 23.9% | 99% (active) | 98% (active) | 97.9% (active) | 100% (active) | 98% (active) | 98% (active) | 99% (active) | 98% (active) | 97% (active) | 99% (active) | 97% (active) | 97.8% (active) | 99% (active) | 97% (active) | 96.1% (active)
O=C1NC(=S)S/C1=C\c1cc(Cl)ccc1O | 4% | -7% | 2.85% | -4% | -6% | 15.7% | -1% | 4% | 60.5% | -7% | -18% | -22.4% | -7% | -14% | -4.2% |  |  | 
CC(C)(C)c1cc(C(=O)[O-])c([OH2+])c(C(C)(C)C)c1.CC(C)(C)c1cc(C(=O)[O-])c([OH2+])c(C(C)(C)C)c1.[Mn+2] | 22% | 59% | 99% (active) | 27% | 60% | 98.8% (active) | 21% | 42% | 98.5% (active) | 42% | 78% (active) | 97% (active) | 21% | 49% | 97% (active) | 28% | 71% (active) | 98.2% (active)
CC(=O)N=C1N(/C=C2\C(=O)Oc3ccccc3C2=O)C(=O)/C(=C/c2cccc(Cl)c2Cl)N1C | 5% | 89% (active) | -7.75% | 12% | 61% | 0.2% | -12% | 8% | 28.2% | 7% | 25% | -21.8% | -11% | 17% | -37.5% | 13% | 95% (active) | -22.4%
COc1ccccc1/C=C1\SC(=S)N(/C=C2\C(=O)Oc3ccccc3C2=O)C1=O | 1% | 12% | 30.9% | -3% | 27% | 18.6% | 8% | 12% | 54.2% | -8% | 17% | 58.9% | 20% | 38% | 32.2% | -16% | 14% | 53.7%
O=C1CCC(Cc2ccc(C(F)(F)F)cc2)C(=O)N1 (stereo unspecified) | -3% | 7% | 1.65% | -1% | 3% | 22.1% | 2% | 92% (active) | 95.8% (active) | -3% | 5% | -42.7% | -2% | -2% | -52.6% | -4% | 3% | 6.6%
C/C=C/C=C/C(=O)Nc1ccc([N+](=O)[O-])cc1 | 0% | 53% | 39.8% | -5% | 39% | -0.4% | -1% | 74% (active) | 87% (active) | -9% | 16% | 10.7% | 0% | 63% | 36.4% |  |  | 
